Shown are actives, neighbours in structure and some others; about 2.2% of the full set was active somewhere.
TWEAK-Fn14 inh: inhibitors of TWEAK-Fn14 signaling, primary screen, luciferase reporter cells, uHTS. 360,000 compounds, 2% hits. inhibition, % at 10 µM. TWEAK-stimulated Fn14 reporter cells, luciferase luminescence, 8 h; in the data active means inhibition above about 50%
LGR2 antag: inhibitors of bursicon-induced LGR2 CRE-luciferase signal, primary screen, cell-based, HEK293, CRE-luciferase reporter, bursicon stimulation; 380,000 compounds, 0.35% hits; AID 720647, 2013; Drosophila bursicon receptor LGR2 (rickets); bursicon-stimulated, 4 h; inhibition, % at 9.99 µM;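 active means drop in luminescence signal, shown as inhibition above about 50% in the replicate tests, limit read from the data, passing the limit was not always enough; inconclusive means probably only some replicates passing the limit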;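 further: agonist challenge used bursicon conditioned medium at about half maximal strength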
TROY NFkB inh: inhibitors of TROY-driven NF-kB signaling, primary screen, Q293 LMP1-TROYcd cells, NF-kB luciferase, uHTS. 360,000 compounds, 0.98% hits. Q293 LMP1-TROYcd NF-kB luciferase reporter, 4 h. AID 1347056, 2019. inhibition, % at 10 µM;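 active means compounds whose plate-normalised and pattern-corrected inhibition of the luciferase reporter signal at the single screening dose is 50% or more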
HSP90 inh: HSP90 inhibitors, primary screen, cell lysate, luminescence; Heat shock protein HSP 90 (rabbit reticulocyte lysate; luciferase refolding); Rabbit reticulocyte lysate, luciferase refolding luminescence, 3 h; inhibition, % at 5.6 µM; 290,000 compounds, 0.91% hits;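 active means inhibition above the screen-wide mean plus 3 SD, computed separately per campaign, cut at about 16% in these data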;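 further: inhibitors lower the luminescence because luciferase stays unfolded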
HSP90 confirm: HSP90 inhibitors, confirmation, cell lysate, luminescence. shares compounds with HSP90 inh. rabbit reticulocyte lysate, luciferase refolding luminescence, 3 h. inhibition, % at 5.9 µM. 2,300 compounds, 64% hits; in the data active means inhibition above about 18%
FLuc counter: firefly luciferase inhibitors, HSP90 counter-screen, confirmation, artefact control for HSP90 inhibitor project, biochemical, luminescence, triplicate. 2,300 compounds, 48% hits. purified native firefly luciferase. shares compounds with HSP90 inh. inhibition, % at 5.9 µM;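 active means inhibition above the mean inhibition of all tested sample wells plus 3 SD, cut at about 10% in these data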
Target sequence (P08659 whole entry, looked up): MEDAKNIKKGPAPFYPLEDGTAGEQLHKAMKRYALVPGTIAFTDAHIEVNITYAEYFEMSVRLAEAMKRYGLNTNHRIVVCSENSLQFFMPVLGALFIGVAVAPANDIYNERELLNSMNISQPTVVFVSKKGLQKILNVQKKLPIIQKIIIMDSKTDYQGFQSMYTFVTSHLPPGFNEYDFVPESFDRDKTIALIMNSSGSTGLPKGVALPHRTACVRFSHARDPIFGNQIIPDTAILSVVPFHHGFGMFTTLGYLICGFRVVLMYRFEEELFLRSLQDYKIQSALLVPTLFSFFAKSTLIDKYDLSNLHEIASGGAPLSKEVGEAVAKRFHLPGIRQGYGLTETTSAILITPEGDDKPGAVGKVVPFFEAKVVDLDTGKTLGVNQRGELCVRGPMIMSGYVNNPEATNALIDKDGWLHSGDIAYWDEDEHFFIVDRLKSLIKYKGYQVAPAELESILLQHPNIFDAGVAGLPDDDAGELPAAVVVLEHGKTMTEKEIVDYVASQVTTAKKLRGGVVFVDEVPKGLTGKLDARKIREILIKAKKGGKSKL
Hits are given with their value; n = inactive; u = inconclusive; x = not tested or not shown.

SMILES | TWEAK-Fn14 inh | LGR2 antag | TROY NFkB inh | HSP90 inh | HSP90 confirm | FLuc counter
C[C@@H]1CN([C@H](C)CO)S(=O)(=O)c2ccc(C#Cc3ccccc3F)cc2O[C@@H]1CN(C)C | x | n | x | x | x | x
CN(C)c1ccc(CNc2nc3ccccc3s2)cc1 | x | x | x | 48 | 73 | 57
O=C(C[C@@H]1C[C@@H]2c3cc(NC(=O)C4CCC4)ccc3O[C@@H]2[C@H](CO)O1)NCCc1ccccc1 | x | n | x | x | x | x
CC(C)(C)NC(=S)NCc1ccncc1 | n | n | n | 23.1 | n | n
C[C@@H]1CN([C@H](C)CO)C(=O)c2cc(C#CCN(C)C)cnc2O[C@H]1CN(C)C(=O)Nc1cccc(F)c1 | x | n | x | x | x | x
O=C(O)c1ccc(N/N=C/c2cccc(C(F)(F)F)c2)cc1 | n | n | n | n | x | x
Cc1cc(C)c(S(=O)(=O)/N=C2\C=C(Nc3ccc(C(=O)O)cc3)C(=O)c3ccccc32)c(C)c1 | 96 | n | 62 | 46 | 79 | n
Cc1nn(C)c(C)c1/C=C(/C(=O)C(C)(C)C)n1cncn1 | n | n | n | n | x | x
CN(C)c1ccc(C(=O)Nc2nc3c(s2)CCCC3)cc1 | 72.4 | u | n | 27.1 | 58.9 | 58.2
COc1ccc(/C(N)=N/OC(=O)c2cccc([N+](=O)[O-])c2C)cc1 | n | n | n | n | x | x
COCC#Cc1cnc2c(c1)C(=O)N([C@H](C)CO)C[C@@H](C)[C@@H](CN(C)S(=O)(=O)c1ccccc1)O2 | x | n | x | x | x | x
COc1ccc(C(=O)Nn2c(SCC(=O)NC3CCCC3)nc3ccccc3c2=O)cc1 | 78.5 | x | 78.5 | 71.6 | 52.5 | 48.9
COc1cccc(-c2nc(-c3ccccn3)no2)c1 | x | x | x | 68.8 | 86.3 | 77.7
CC(C)(C)c1ccc(-c2noc(CCC(=O)Nc3cccnc3)n2)cc1 | n | n | 58.1 | 45.0 | n | n
O=C(NC(=S)Nc1ccc2c(c1)OCCO2)c1ccco1 | n | x | n | 24 | 20 | n
CCC(=O)Oc1oc(-c2ccccc2)nc1C=Nc1ccccc1OC | n | x | n | n | x | x
CO[C@H]1CN(C)C(=O)c2ccc(NC(C)=O)cc2OC[C@@H](C)N(C(=O)Cc2ccccn2)C[C@@H]1C | x | n | x | x | x | x
C[C@H](CO)N1C[C@H](C)[C@H](CN(C)Cc2ccc3c(c2)OCO3)Oc2c(NS(C)(=O)=O)cccc2C1=O | x | n | x | x | x | x
COCC#Cc1ccc([C@@H]2[C@@H](CO)N3C(=O)CN(C(=O)c4ccncc4)C[C@H]23)cc1 | x | n | x | x | x | x
CCC(C)c1ccc(NC(=O)c2ccco2)cc1 (stereo not given) | 65.7 | 52.2 | n | 41.5 | 68.9 | 63.2
COc1ccc2cc(C(=O)/C=C/c3cc(OC)c(OC)c(OC)c3)ccc2c1 | n | n | n | n | x | x
Cc1ccccc1OCC(=O)Nc1cccc(C(=O)O)c1 | 59.0 | 101.3 | n | 96.9 | 91.5 | 86.2
O=C1CC(c2ccc3c(c2)OCCO3)Oc2ccc([N+](=O)[O-])cc21 (stereo not given) | 98.5 | n | 84.7 | 54.6 | 65.8 | 63.8
CCC(=O)N[C@H]1C=C[C@@H](CC(=O)NCC2CC2)O[C@@H]1CO | x | n | x | x | x | x
Cc1[nH]n(C(N)=S)c(=O)c1N=Nc1ccc([N+](=O)[O-])cc1Cl | n | n | n | 17.6 | n | n
SMILES | TWEAK-Fn14 inh | LGR2 antag | TROY NFkB inh | HSP90 inh | HSP90 confirm | FLuc counter
COc1ccc(-c2cc3c(=O)n(CC(=O)NCCCN4CCC(Cc5ccccc5)CC4)ncn3n2)cc1 | n | n | n | 55.3 | 59.5 | n
CCc1ccc(S(=O)(=O)/N=C2\C=CC(=O)c3ccccc32)cc1 | x | x | x | n | x | x
COc1ccc(C2=NN(c3ccc(C(=O)O)cc3)C(c3ccc(OC)c(OC)c3)C2)cc1 (stereo not given) | n | n | n | 19 | 46 | 38
N#CCCSc1ncnc2c1oc1ccccc12 | n | x | n | 26 | n | n
c1ccc(-c2noc(-c3ccncc3)n2)nc1 | n | x | n | 18.2 | 18.5 | n
COC(=O)c1cccc(NC(=O)NC(=O)c2ccccc2Cl)c1 | n | n | n | 28.9 | 71.3 | 16.1
CN(C)C(CNC(=O)C1CCN(S(=O)(=O)c2cccc(C(F)(F)F)c2)CC1)c1ccccc1 (stereo not given) | n | n | n | 40 | n | n
COc1ccc(C2CC(O)(c3ccccc3)Oc3cc(OC)c(OC)c(OC)c32)cc1 (stereo not given) | n | n | n | x | x | x

Screening results: PubChem, several laboratories
